Screens deposited in PubChem by National Center for Advancing Translational Sciences (NCATS).
Compounds with a hit are over-represented: about 2.4% of the library has one in this group of screens.
POLK inh: inhibitors of human DNA polymerase kappa; Q9UBT6; purified Pol kappa, fluorescent DNA synthesis assay, 10 min; 400,000 compounds, 0.53% hits; Potency, µM (doses to about 107 µM), usual class: inhibitors
Target sequence (Q9UBT6 whole entry, looked up): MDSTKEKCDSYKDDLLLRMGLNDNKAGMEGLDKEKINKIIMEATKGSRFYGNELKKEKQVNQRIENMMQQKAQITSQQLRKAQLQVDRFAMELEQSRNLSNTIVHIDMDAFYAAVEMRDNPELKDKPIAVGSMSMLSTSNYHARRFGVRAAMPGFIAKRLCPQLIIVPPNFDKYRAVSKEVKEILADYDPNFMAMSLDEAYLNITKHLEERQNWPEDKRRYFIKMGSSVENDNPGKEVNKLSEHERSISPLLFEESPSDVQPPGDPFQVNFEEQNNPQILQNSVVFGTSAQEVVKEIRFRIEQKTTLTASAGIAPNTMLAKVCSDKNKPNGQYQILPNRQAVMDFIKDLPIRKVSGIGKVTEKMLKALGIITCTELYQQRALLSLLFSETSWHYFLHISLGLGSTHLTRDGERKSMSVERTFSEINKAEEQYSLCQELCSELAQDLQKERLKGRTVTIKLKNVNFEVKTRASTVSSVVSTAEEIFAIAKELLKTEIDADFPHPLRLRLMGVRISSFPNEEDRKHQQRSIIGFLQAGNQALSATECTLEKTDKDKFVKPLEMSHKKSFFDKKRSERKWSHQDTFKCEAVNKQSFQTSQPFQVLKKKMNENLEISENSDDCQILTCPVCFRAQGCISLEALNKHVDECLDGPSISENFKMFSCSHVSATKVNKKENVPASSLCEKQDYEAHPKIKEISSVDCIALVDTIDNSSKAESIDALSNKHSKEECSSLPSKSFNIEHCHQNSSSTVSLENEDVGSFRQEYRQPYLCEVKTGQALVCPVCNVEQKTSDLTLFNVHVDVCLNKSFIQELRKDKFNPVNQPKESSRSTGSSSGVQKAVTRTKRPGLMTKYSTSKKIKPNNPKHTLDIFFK
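Inhibition of 10 nM Pol kappa is measured by a fluorescent read-out at 0 and 10 min following addition of 50 nM substrate (final), with a 15-min room-temperature compound preincubation.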
Pol eta inh: inhibitors of human DNA polymerase eta. recombinant Pol eta, fluorescent DNA replication assay. 390,000 compounds, 1.2% hits. Potency, µM (doses to about 114 µM), hits mostly inhibitors. Q9Y253
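Pol eta at 10 nM preincubated with compounds 15 min at room temperature; reaction started with fluorescent substrate (50 nM final) and read kinetically at 0 and 10 min.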
WRN helicase inh-1: WRN helicase (human) inhibition; Q14191; WRN helicase unwinding, fluorescent forked duplex, kinetic; Potency, µM (doses to about 114 µM), actives largely listed as inhibitors; 360,000 compounds, 0.46% hits; AID 651768; further: nearly all actives have a fitted effect of over 55% in size
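WRN at 20 nM final preincubated with compound 15 min at room temperature; reaction started with 100 nM fluorophore/quencher forked duplex oligonucleotide and 2 mM ATP final. Unwinding followed kinetically by red fluorescence (ex 525, em 598 nm).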
Pol iota inh: blocks human DNA polymerase iota activity | Q9UNA4 | Pol iota fluorescent replication assay, 10 min | Potency, µM (highest dose often 115 µM), most hits filed as inhibitors | 390,000 compounds, 1% hits | AID 588590
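Fluorescent replication assay read twice, at 0 min and 10 min after adding 50 nM (final) substrate. Enzyme (10 nM) and compounds were first incubated 15 min at room temperature; enzyme-free buffer wells were negative controls.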
POLB inh: blocks human DNA polymerase beta activity. P06746. Pol beta primer extension/strand displacement, fluorescence kinetic. Potency, µM (top dose mostly 114 µM), hits mostly inhibitors. 340,000 compounds, 1.3% hits
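Kinetic readout of DNA synthesis with strand displacement by Pol beta. Compound and 10 nM enzyme sit 15 min at room temperature; 50 nM substrate starts the reaction, read immediately and at 10 min.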
FEN1 inhibitor: human FEN1 inhibition; 390,000 compounds, 0.35% hits; P39748; Potency, µM (top dose mostly 114 µM), usual class: inhibitors; Recombinant FEN1 flap cleavage, fluorescence, 15 min; AID 588795; further: nearly all actives have a fitted effect of over 65% in size
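FEN1 at 10 nM, compound pretreatment for 15 min (room temperature), 50 nM final substrate to initiate; endpoint reads at 0 and 15 min; DMSO-only plates used as vehicle background.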
WRN helicase inh-2: WRN helicase inhibition, cherry-pick retest; shares compounds with WRN helicase inh-1; WRN helicase DNA unwinding, fluorescence kinetic; Potency, µM (top dose mostly 57.1 µM), actives largely listed as inhibitors; 610 compounds, 63% hits; AID 720497; further: nearly all actives have a fitted effect of over 65% in size
TO DNA binding: DNA binding via thiazole orange displacement | shares compounds with WRN helicase inh-1 | thiazole orange DNA binding displacement, fluorescence | Potency, µM (titrated, usually from 57.1 µM), usual class: inhibitors | 610 compounds, 10% hits | AID 720499;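 further: drop in dye fluorescence marks compound binding to DNA; nearly all actives have a fitted effect of over 60% in size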
BLM counter: BLM helicase inhibition, WRN selectivity check. shares compounds with WRN helicase inh-1. Recombinant BLM helicase DNA unwinding, red fluorescence. Potency, µM (series often up to 57.1 µM), most hits filed as inhibitors. 610 compounds, 60% hits; further: nearly all actives have a fitted effect of over 60% in size
Each line names hits and unclear results; the compound was inactive in the other large screens (follow-up assays come after a bar, where shown). The call rests on the fitted dose curve; in most records, active means well fitted curve in the direction sought with a large enough effect; inconclusive means small, poorly fitted or top-dose-only effect, or another doubt; inactive means no such curve, though single readings can be large; an effect the other way counts as inactive or inconclusive.

O=C(Nc1cccc(-c2cnc3ccccc3n2)c1)c1cccc(NC(=O)c2ccco2)c1	WRN helicase inh-1 inconclusive, POLB inh inconclusive | WRN helicase inh-2 inactive | TO DNA binding inactive | BLM counter inconclusive
CCN(CC)c1ccc(/C=C/C(=O)c2cccnc2)cc1	none
COC(=O)c1c(NC(=O)CCCOc2ccc(C)cc2)sc2c1C(C(=O)OC)CC2 (stereo unspecified)	POLK inh inconclusive, Pol iota inh inconclusive, FEN1 inhibitor 79µM (no result: WRN helicase inh-1) | WRN helicase inh-2 inactive | TO DNA binding 24µM | BLM counter inconclusive
COc1cc(/C=C2\C(=O)N(CCC#N)N=C2C)ccc1OCC(=O)Nc1ccccc1	WRN helicase inh-1 inconclusive, Pol iota inh inconclusive, FEN1 inhibitor inconclusive | WRN helicase inh-2 inconclusive | TO DNA binding inactive | BLM counter 17µM
N#CCC(=O)Nc1ccc(C(=O)OCC(=O)NNC(=O)c2ccc(Cl)cc2)cc1	Pol eta inh inconclusive, WRN helicase inh-1 inconclusive, Pol iota inh inconclusive, FEN1 inhibitor inconclusive (no result: POLB inh) | WRN helicase inh-2 inconclusive | TO DNA binding 30µM | BLM counter inconclusive
CSc1nc2sc3c(c2c(=O)n1Cc1ccccc1)CCC(C(C)(C)C)C3 (stereo unspecified)	none (no result: WRN helicase inh-1)
COc1ccc(-n2c(O)c(/C=N/NS(=O)(=O)c3ccc(C)c([N+](=O)[O-])c3)c3ccccc3c2=O)cc1OC	WRN helicase inh-1 inconclusive, Pol iota inh inconclusive | WRN helicase inh-2 19µM | TO DNA binding inactive | BLM counter 22µM
CCOCCCNc1nc2c(C)cccn2c(=O)c1/C=C1\SC(=S)N(CC(C)C)C1=O	none
CCOc1ccc(/C=C/C(=O)Nc2sc3c(c2C(=O)OC)C(C(=O)OC)CC3)cc1 (stereo unspecified)	Pol eta inh 50µM, Pol iota inh inconclusive, FEN1 inhibitor inconclusive (no result: WRN helicase inh-1) | WRN helicase inh-2 inactive | TO DNA binding inactive | BLM counter inconclusive
Nc1cc([N+](=O)[O-])ccc1Nc1ccccc1	none
S=C(NCCCc1cnc[nH]1)NCCCN(Cc1ccc(Cl)cc1)c1ccc(-c2ccccc2)cn1	none (no result: Pol eta inh, WRN helicase inh-1, POLB inh)
CCCC(=O)Nc1cc(C)c(O)c(-c2nc3ncccc3o2)c1	none (no result: WRN helicase inh-1)
C/C(=C(/CCOC(=O)C(C)C)SS/C(CCOC(=O)C(C)C)=C(\C)N(C=O)Cc1cnc(C)nc1N)N(C=O)Cc1cnc(C)nc1N	none (no result: Pol eta inh, WRN helicase inh-1, Pol iota inh, POLB inh, FEN1 inhibitor)
COC(=O)c1c(NC(=O)CCCOc2cccc(C)c2)sc2c1C(C(=O)OC)CC2 (stereo unspecified)	Pol iota inh inconclusive, FEN1 inhibitor 71µM (no result: WRN helicase inh-1) | WRN helicase inh-2 inactive | TO DNA binding inactive | BLM counter inconclusive
C/C=C/C=C/C(=O)N1CC2(CC(c3cccc(NC(=O)CCCCC)c3)=NO2)C[C@H]1C(N)=O (stereo partly specified)	Pol eta inh inconclusive, Pol iota inh inconclusive
Cc1cc(C)c2nccc(/C=C/c3ccc(N(C)C)cc3)c2c1	none (no result: Pol eta inh, WRN helicase inh-1, POLB inh)
N#C/C(=C/c1ccc(O)c(O)c1)c1nc2ccccc2[nH]1	POLK inh 10µM, Pol eta inh 3.2µM, WRN helicase inh-1 35µM, Pol iota inh inconclusive, POLB inh inconclusive, FEN1 inhibitor inconclusive | WRN helicase inh-2 6.1µM | TO DNA binding inactive | BLM counter 8.6µM
CCOc1cccc(CNc2ccc(O)cc2)c1OCc1ccc(Cl)cc1Cl	Pol eta inh inconclusive, WRN helicase inh-1 inconclusive, Pol iota inh 3.2µM | WRN helicase inh-2 inactive | TO DNA binding inactive | BLM counter inconclusive
COc1ccccc1C1(O)CCN(CCCn2c3ccccc3c3ccccc32)CC1	none (no result: Pol eta inh, WRN helicase inh-1, Pol iota inh, POLB inh, FEN1 inhibitor)
OCC1OC(n2cnc3c(=S)nc[nH]c32)C(O)C1O (stereo unspecified)	Pol iota inh inconclusive, FEN1 inhibitor inconclusive (no result: Pol eta inh, WRN helicase inh-1, POLB inh)
CN(C)c1cc(N2CCOCC2)nc(C#N)n1	none (no result: Pol eta inh, WRN helicase inh-1, POLB inh)
